In all, about 290,000 compounds went through this assay and about 800 (0.28%) were called active.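 The calls were made as follows: active = fall in fluorescence gain of 50% or more versus controls, with final raw signal at or below 3038400; inconclusive = same 50% fall but final raw signal above 3038400; inactive = fall in fluorescence gain under 50%.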 The sample as a whole holds a higher share of actives than the screen did.
These compounds were tested against CAAX prenyl protease 2 (Saccharomyces cerevisiae (strain ATCC 204508 / S288c)) (UniProt Q03530) (assay: blockers of Rce1 CaaX peptide cleavage – biochemical, fluorescence, cell-free homogeneous, primary screen (AID 2563)). Settings: yeast membranes, quenched prenylated peptide cleavage fluorescence.
Sequence of CAAX prenyl protease 2 (Saccharomyces cerevisiae (strain ATCC 204508 / S288c)) (Q03530 whole entry, looked up): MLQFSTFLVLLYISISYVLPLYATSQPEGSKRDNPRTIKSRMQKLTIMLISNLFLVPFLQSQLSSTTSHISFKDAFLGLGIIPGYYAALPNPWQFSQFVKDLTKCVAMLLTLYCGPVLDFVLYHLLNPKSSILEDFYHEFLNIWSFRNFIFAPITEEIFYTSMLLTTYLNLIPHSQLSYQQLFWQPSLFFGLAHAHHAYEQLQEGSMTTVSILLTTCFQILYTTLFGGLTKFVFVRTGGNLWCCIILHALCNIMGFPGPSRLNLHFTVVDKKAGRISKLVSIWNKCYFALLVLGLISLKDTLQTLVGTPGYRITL

Compound	outcome
O=C(Nc1ccc(N2CCCCC2)cc1)c1cc(S(=O)(=O)N2CCOCC2)ccc1F	inactive
CN1c2ccc(C=O)c3c(C=O)ccc(c23)N(C)C1(C)C	active
CCOc1ccc(S(=O)(=O)NCCC(=O)NCC(C)(C)N2CCOCC2)cc1	inactive
CC(=O)Nc1ccc(NC(=O)CSc2nnnn2C2CCCCC2)cc1	inactive
COc1ccc(Cl)cc1NS(=O)(=O)c1cccc(C(=O)NC2CCC(O)CC2)c1 (centres undefined)	inactive
Cc1ccc(NC(=O)C2CC(=O)N(c3ccc4c(c3)OCCO4)C2)cc1S(=O)(=O)N1CCCCCC1 (centres undefined)	inactive
O=C(CCNC(=O)c1ccc(Br)cc1)NCCCc1ccccc1	inactive
CN(CC(=O)NNC(=O)CNC(=O)c1ccccc1Cl)S(=O)(=O)c1ccc(Cl)cc1	inactive
Cc1ccc(SCc2c(C(=O)N/N=C/C3CC=CCC3)nnn2-c2nonc2N)cc1 (centres undefined)	inactive
COCc1c(C(=O)N/N=C\c2cccnc2)nnn1-c1nonc1N	inactive
COCc1c(C(=O)N/N=C/C2CC=CCC2)nnn1-c1nonc1N (centres undefined)	active
CCCn1c(C2CCCN2c2nc(-c3ccc(C)cc3)cs2)nc2cc(Cl)c(N3CCCCC3)cc21 (centres undefined)	inactive
Cc1ccc(-c2csc(NCCc3nc4cc(Cl)c(Cl)cc4n3CCOCCO)n2)cc1	inactive
Cc1ccc(-c2csc(N3CCN(c4cc5c(cc4Cl)nc(-c4ccncc4)n5CCOCCO)CC3)n2)cc1	active
COc1ccc(Cl)cc1NC(=O)CN(C)C(=O)c1cc(-c2cccs2)nn1-c1ccccc1	inactive
COc1cc2ccccc2cc1C(=O)Nc1ccncc1	inactive
CCc1nnc(NS(=O)(=O)c2ccc(NC(=O)c3cccc(OC(F)(F)C(F)F)c3)cc2)s1	inactive
CC1(C)O[C@H]2CC(=O)OCC23[C@H]2CC[C@@]4(C)[C@H](c5ccoc5)OC(=O)[C@H]5O[C@]54[C@]2(C)C(=O)C[C@@H]13 (some centres undefined)	inactive
CCCNC(=O)c1ccc(N2CCC3(CC2)CC(c2cccc(Br)c2)=NO3)c(NC(=O)c2ccco2)c1	inactive
Cc1cccc(N=C2SC(C)CN2C(=O)CN2C(=O)NC3(CCCC3)C2=O)c1 (centres undefined)	inactive
O=C(CC(c1ccccc1)c1ccccc1)NCC(O)c1ccc([N+](=O)[O-])cc1 (centres undefined)	active
O=C(NCC(O)c1ccc([N+](=O)[O-])cc1)C1CCCCC1 (centres undefined)	inactive
CC(=O)NCC(O)c1ccc([N+](=O)[O-])cc1 (centres undefined)	inactive
Cc1ccc(OCC(=O)Oc2ccccc2[N+](=O)[O-])cc1	inactive
Cc1cc(C)c(C)c(S(=O)(=O)N2CCN(C(=O)c3ccc4c(=O)n5c(nc4c3)CCC5)CC2)c1C	inactive

Compound	outcome
COc1ccc(CCNC(=S)N2CCN(S(=O)(=O)c3ccc(F)cc3)CC2)cc1	inactive
CC(=O)C12CC(C)=C(C)CC1CC1C3CCC4=CC(=O)CCC4(C)C3CCC12C (centres undefined)	inactive
CSc1nsc(NC(=O)Nc2ccccc2)n1	inactive
CCN(Cc1ccccc1)C(=O)Cc1ccc(OC)c(S(=O)(=O)N2CCOCC2)c1	inactive
O=C(COc1coc(CN2CCN(c3ccccc3)CC2)cc1=O)Nc1ccccc1F	inactive
COCCCN(C(=O)CSCc1ccc(C)cc1)c1c(N)n(Cc2ccccc2)c(=O)[nH]c1=O	inactive
COc1ccc(N2CCN(S(=O)(=O)c3cc4c5c(c3)C(C)C(=O)N5CCC4)CC2)cc1 (centres undefined)	inactive
O=C(Nc1ncccc1O)c1ccc(S(=O)(=O)N2CCCCCC2)cc1	inactive
COc1cc(C2C(C(=O)c3cccs3)=C(O)C(=O)N2CCN2CCOCC2)ccc1OCCC(C)C (centres undefined)	inactive
Cc1ccc2nc(SCC(=O)N3CC(C)OC(C)C3)nc(=O)n2c1 (centres undefined)	inactive
Cc1cccc(C)c1NC(=O)CNC(=O)c1c(C)nn(-c2ccccc2)c1C	inactive
CCc1noc(C)c1C(=O)N1CCCSC1=Nc1ccccc1OC	inactive
CCCCn1c(N)c(N(CC(C)C)C(=O)C2CSC3(C)CCC(=O)N23)c(=O)[nH]c1=O (centres undefined)	inactive
COc1ccc(CNC(=O)COC(=O)CCS(=O)(=O)c2ccc(C)cc2)cc1OC	inactive
Cc1c(NC(=O)C(C)Oc2cccc(Cl)c2)c(=O)n(-c2ccccc2)n1C (centres undefined)	inactive
O=C(NC1CCCCC1)c1ccc(-c2ccc(Cl)cc2)o1	inactive
CCOc1ccc(C(C)=O)cc1COC(=O)CNC(=O)c1cccs1	inactive
O=C(COc1coc(CN2CCN(c3ccccc3F)CC2)cc1=O)N1CCc2ccccc21	inactive
O=c1[nH]c(/C=C/c2cccc(Br)c2)nc2ccccc12	inactive
COc1ccc(NC(=O)CN(C)C(=O)c2ccc(COc3ccccc3)o2)cc1	inactive
Cc1ccc(S(=O)(=O)N2CCOCC2)cc1C(=O)Nc1ccccc1N1CCCC1	inactive
COc1ccc([C@@H]2[C@@H]3C(=O)N(C(C)(C)C)C(=O)[C@@H]3[C@]3(Cc4ccccc4)C(=O)N(c4cccc(Br)c4)C(=O)N23)cc1	inactive
CCOC(=O)c1c(C)c(C(=O)NCCc2ccc(S(N)(=O)=O)cc2)c(C)n1CC	inactive
CCCNC(=O)c1c(N)n(-c2ccc(S(N)(=O)=O)cc2)c2nc3ccccc3nc12	active
Cc1noc(C)c1C(=O)NCCc1ccc(S(N)(=O)=O)cc1	inactive

Compound	outcome
CN(C)C(CNC(=O)c1cccc(S(=O)(=O)Nc2ccc(Br)cc2)c1)c1ccco1 (centres undefined)	inactive
COc1ccc(N2CC(C(=O)NCCN3C(=O)S/C(=C\c4cccnc4)C3=O)CC2=O)c(OC)c1 (centres undefined)	inactive
CC1(C)C/C(=N/Nc2ccc([N+](=O)[O-])cc2[N+](=O)[O-])C(C)(C)O1	inactive
COc1ccc(C(CNC(=O)c2ccc(NS(=O)(=O)c3ccc(F)c(C)c3)cc2)N(C)C)cc1 (centres undefined)	inactive
CCOC(=O)c1cnc2nc(SCc3ccccc3Cl)[nH]n2c1=O	inactive
CCOC(=O)c1cc(C(C)C)sc1NC(=O)COC(=O)c1nccnc1N	inactive
Cc1nc2ccccc2c(=O)n1-c1ccc(NS(=O)(=O)c2ccc(F)cc2F)cc1	inactive
O=C(CNC(=O)c1ccccc1Br)NCCSc1ccc(Br)cc1	inactive
COc1ccc(-c2oc3ncn(Cc4ccco4)c(=N)c3c2-c2ccc(OC)cc2)cc1	active
N=c1c2c(-c3ccccc3)c(-c3ccccc3)oc2ncn1Cc1ccco1	inactive
COc1ccc(-c2oc3ncnc(NCCCO)c3c2-c2ccc(OC)cc2)cc1	inactive
CCCCn1c(N)c(N(CCOC)C(=O)COc2c(C)cccc2C)c(=O)[nH]c1=O	inactive
CCCOc1ccccc1C(=O)NCCCC(=O)O	active
COc1ccc(CCNC(=O)c2ccccc2OCc2ccccc2)cc1	inactive
CCCCOCCCNC(=O)c1ccccc1OCC	inactive
O=C(Nc1ccc2nc3n(c(=O)c2c1)CCCC3)c1ccc(Cl)nc1	inactive
O=C(Nc1ccc(S(=O)(=O)N2CCCCC2)cc1)C1CCN(C(=O)c2ccc(F)cc2)CC1	inactive
O=C(O)CCC(=O)N(Cc1cccs1)Cc1cccs1	inactive
CC(=O)N(Cc1cccs1)C1CCOC(C)(C)C1 (centres undefined)	active
CC1(C)CC(N(Cc2ccccc2)C(=O)Cc2ccccc2)CCO1 (centres undefined)	inactive
COc1ccccc1CNC(=O)CSc1nc(=O)n(Cc2ccncc2)c2c1CCC2	inactive
Cc1ccccc1C(=O)NCC(c1ccco1)N1CCc2ccccc21 (centres undefined)	inactive
O=C(NCCS(=O)(=O)N1CCN(c2ccc(F)cc2)CC1)c1ccc2c(c1)OCO2	inactive
N#CCCN(C(=O)COC(=O)c1ccc(S(=O)(=O)N2CCCCCC2)cc1)c1ccccc1	inactive
Cc1ccccc1OCC(=O)Nc1ccc2c(c1)ncn2C	inactive

Compound	outcome
COc1cc(NC(=O)CSC(=S)N2CCCC2)c(OC)cc1Cl	inactive
O=C(O)c1ccc(/C=N/NC(=O)c2ccc(Br)cc2)cc1	inactive
CN(C)c1ccc(/C=N/NC(=O)C(O)c2ccc(Br)cc2)cc1 (centres undefined)	active
CN(C)c1ccc(/C=N/NC(=O)c2ccc(Cn3cc(Br)cn3)o2)cc1	inactive
COc1ccc(S(=O)(=O)N2CCCCC2)cc1NC(=O)c1cc([N+](=O)[O-])ccc1N1CCOCC1	inactive
CC1(c2ccc(Cl)cc2Cl)NC(=O)N(CC(=O)Nc2cccnc2Cl)C1=O (centres undefined)	inactive
COc1ccc(C(CNC(=O)c2cccc(S(=O)(=O)Nc3ccccc3Cl)c2)N2CCOCC2)cc1 (centres undefined)	inactive
O=C(CCC1CCCCC1)Nc1cc(C(F)(F)F)ccc1N1CCOCC1	inactive
O=C(CN1CCOCC1)Nc1cccc([N+](=O)[O-])c1	inactive
Cc1ccc(S(=O)(=O)CC(=O)Nc2sc(C)c(C)c2C(N)=O)cc1	inactive
CCn1c(=N)n(CC(=O)c2cccc(OC)c2)c2ccccc21	inactive
CCCCOC(=O)Cn1c(=N)n(CCN(CC)CC)c2ccccc21	inactive
CCCCCCCCCCOC(=O)Cn1c(COc2cccc(OC)c2)[n+](C)c2ccccc21	active
Cc1ccc(OCc2nc3ccccc3n2C)cc1	inactive
CCCCCCCCCCOC(=O)Cn1c(COc2ccc(C)cc2)[n+](C)c2ccccc21	active
COc1cccc(OCC(=O)Nc2ccccc2C(N)=O)c1	inactive
Cc1ccc(CC(=O)N(C)CC(=O)N(CC(C)C)c2c(N)n(CC(C)C)c(=O)[nH]c2=O)cc1C	inactive
Cc1ccc(Cc2nnc(SCC(=O)Nc3ccccc3C)[nH]c2=O)cc1	inactive
CC(=O)NC(Cc1c[nH]c2ccccc12)C(=O)NCCc1ccccc1 (centres undefined)	inactive
Cc1cccc(C)c1OCC(=O)NC(Cc1c[nH]c2ccccc12)C(=O)O (centres undefined)	inactive
CC(=O)NC(Cc1c[nH]c2ccccc12)C(=O)O (centres undefined)	active
COc1ccccc1CCC(=O)NNC(=O)c1ccncc1	inactive
O=C(COC(=O)CCOc1ccccc1)Nc1cc(S(=O)(=O)N2CCCCC2)ccc1Cl	inactive
CCN(CC)c1ccc(NC(=O)c2ccc(=O)[nH]c2)cc1S(=O)(=O)Nc1ccc(OC)cc1	inactive

Source: PubChem BioAssay AID2563 (Broad Institute, 2010)
